A short description of test [1]: qHTS assay to identify small molecule antagonists of the glucocorticoid receptor (GR) signaling pathway - cell viability counter screen (AID 720693). Also: nearly all actives have a fitted effect of over 55% in size. Also: potency is read from the fitted curve at half-maximal effect.
Test [2] is described as follows: qHTS assay for identifying genotoxic compounds that show differential cytotoxicity against isogenic chicken DT40 cell lines with known DNA damage response pathways - wild type cell line (AID 743012). Also: nearly all actives have a fitted effect of over 60% in size. Also: potency is read from the fitted curve at half-maximal effect. A digest of the protocol:
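Parental DNA repair-proficient DT40 cells, 300 per well, were pre-incubated ~0.5 h at 37 C/5% CO2, pin-dosed with compounds in DMSO, then incubated 40 h. Viability was read as CellTiter-Glo luminescence after 30 min at room temperature.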

Test [3] in a line: qHTS assay for identifying genotoxic compounds that show differential cytotoxicity against isogenic chicken DT40 cell lines with known DNA damage response pathways - Rev3 mutant cell line (AID 743014; also: nearly all actives have a fitted effect of over 55% in size; also: potency is read from the fitted curve at half-maximal effect). (In qHTS, concentration-response curves come from the screen itself.)
Test [4] is described as follows: qHTS assay for identifying genotoxic compounds that show differential cytotoxicity against isogenic chicken DT40 cell lines with known DNA damage response pathways - Rad54/Ku70 mutant cell line (AID 743015). Also: potency is read from the fitted curve at half-maximal effect; nearly all actives have a fitted effect of over 60% in size.
Test [5] in a line: qHTS assay to identify small molecule antagonists of the thyroid receptor (TR) signaling pathway - cell viability counter screen (AID 743064). Also: nearly all actives have a fitted effect of over 50% in size. Also: potency is read from the fitted curve at half-maximal effect. In short, it runs like this: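 In rat pituitary GH3.TRE-Luc reporter cells co-exposed to compound and 1 nM T3 for 23.5 h, cytotoxicity was assessed with CellTiter-Fluor in the same wells, read by fluorescence.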
The subject of test [6] is thyroid hormone receptor (rat, GH3 cells). In words: qHTS assay to identify small molecule agonists of the thyroid receptor (TR) signaling pathway (AID 743066; calls by dose curve).
Test [7] has as its target Estrogen receptor (Homo sapiens) (UniProt P03372). The experiment in a line: qHTS assay to identify small molecule antagonists of the estrogen receptor alpha (ER-alpha) signaling pathway (AID 743069; active = well fitted curve in the direction sought with a large enough effect in the signal ratio in the repeat runs, not every such curve was filed as active; inconclusive = weak or mixed curves, or effect the other way; inactive = no such curve, though single readings can be large or run the other way; the % refers to the signal ratio; also: potency is read from the fitted curve at half-maximal effect). In short, it runs like this:
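HEK293 cells stably carrying an ER-alpha-UAS-bla beta-lactamase reporter were pre-cultured overnight in 2% charcoal-stripped FBS medium. Test compounds in DMSO were added together with 17beta-estradiol for 18 hr at 37C. Read-out was fluorescence after 2 hr with LiveBLAzer B/G FRET substrate at room temperature.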

A short description of test [8]: qHTS assay to identify small molecule antagonists of the estrogen receptor alpha (ER-alpha) signaling pathway - cell viability counter screen (AID 743074; calls by dose curve; also: nearly all actives have a fitted effect of over 45% in size; also: potency is read from the fitted curve at half-maximal effect).
In test [9] the target is Estrogen receptor (Homo sapiens) (UniProt P03372). The experiment in a line: qHTS assay to identify small molecule agonists of the estrogen receptor alpha (ER-alpha) signaling pathway (AID 743075; calls by dose curve; also: potency is read from the fitted curve at half-maximal effect).
Test [10] shares this target. The experiment in a line: qHTS assay to identify small molecule agonists of the estrogen receptor alpha (ER-alpha) signaling pathway using the BG1 cell line (AID 743079). Also: nearly all actives have a fitted effect of over 20% in size.
Test [11] can be described thus: qHTS assay to identify small molecule antagonists of the estrogen receptor alpha (ER-alpha) signaling pathway using the BG1 cell line (AID 743080; calls by dose curve;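 also: BG1 cells stimulated with 17beta-estradiol alongside compound; nearly all actives have a fitted effect of over 25% in size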; also: potency is read from the fitted curve at half-maximal effect). In short, it runs like this:
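After 5 days in phenol-red-free 10% charcoal-stripped FBS medium, BG1-Luc-4E2 cells were seeded, left 24 h at 37 C, co-treated with compounds and 17beta-estradiol for 21.5 h, then assayed for viability and luciferase.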

The nature of test [12]: qHTS assay to identify small molecule antagonists of the estrogen receptor alpha (ER-alpha) signaling pathway using the BG1 cell line - cell viability counter screen (AID 743081).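 Also: compound given together with 17beta-estradiol as the ER stimulus; nearly all actives have a fitted effect of over 45% in size.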 Also: potency is read from the fitted curve at half-maximal effect.
Test [13] in a line: qHTS assay to identify aromatase inhibitors - cell viability counter screen (AID 743084).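 Also: cells stimulated with testosterone during compound exposure; nearly all actives have a fitted effect of over 55% in size.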 Also: potency is read from the fitted curve at half-maximal effect.
Test [14] is described as follows: qHTS assay to identify small molecule antagonists of the androgen receptor (AR) signaling pathway - cell viability counter screen (AID 743033; also: nearly all actives have a fitted effect of over 45% in size; also: potency is read from the fitted curve at half-maximal effect).
A short description of test [15]: qHTS assay to identify small molecule antagonists of the thyroid receptor (TR) signaling pathway (AID 743065). Also: nearly all actives have a fitted effect of over 55% in size. Also: potency is read from the fitted curve at half-maximal effect. In short, it runs like this: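 GH3.TRE-Luc rat pituitary cells carrying two TR response elements driving luciferase were plated for 4 h, given compound plus 1 nM T3 (final), and incubated 23.5 h at 37 C. ONE-Glo luminescence measured reporter inhibition; CellTiter-Fluor fluorescence tracked cytotoxicity.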

The next test deals with Aromatase (Homo sapiens) (UniProt P11511). In words: qHTS assay to identify aromatase inhibitors (AID 743083). Also: nearly all actives have a fitted effect of over 55% in size. Also: potency is read from the fitted curve at half-maximal effect.
Test [16] can be described thus: qHTS assay to identify small molecule antagonists of the androgen receptor (AR) signaling pathway using the MDA cell line - cell viability counter screen (AID 743041; also: nearly all actives have a fitted effect of over 45% in size). In short, it runs like this:
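MDA-kb2 AR-luc human breast carcinoma cells (MMTV-luciferase, AR/GR responsive) were treated with compounds plus R1881 agonist for 16 h at 37 °C. Viability was read as CellTiter-Fluor fluorescence in the same wells as the reporter assay.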

Test [17] has as its target Androgen receptor (Homo sapiens) (UniProt P10275). The experiment in a line: qHTS assay to identify small molecule antagonists of the androgen receptor (AR) signaling pathway using the MDA cell line (AID 743042; also: nearly all actives have a fitted effect of over 55% in size; also: potency is read from the fitted curve at half-maximal effect). A digest of the protocol:
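MDA-kb2 cells (human breast carcinoma, stably carrying an MMTV-luciferase reporter responsive to AR and GR) were plated at 3,000 cells/well and preincubated 5 hr at 37C, then given compound plus R1881 agonist for 16 h. ONE-Glo luminescence was read.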

Test [18] shares this target. The experiment in a line: qHTS assay to identify small molecule agonists of the androgen receptor (AR) signaling pathway (AID 743036; active = well fitted activation curve with a large enough effect in the signal ratio in the repeat runs, with a control signal flat, not every such curve was filed as active; inconclusive = weak or mixed curves, or effect the other way; inactive = no such curve, though single readings can be large or run the other way; the % refers to the signal ratio). In short, it runs like this:
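Cell-based FRET reporter assay: HEK293 line with a UAS-beta-lactamase construct, compounds added in DMSO, 16 h exposure at 37C, then 2 h substrate step at room temperature and fluorescence intensity read.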

Test [19] has the same target. In words: qHTS assay to identify small molecule agonists of the androgen receptor (AR) signaling pathway using the MDA cell line (AID 743040; also: nearly all actives have a fitted effect of over 20% in size). A digest of the protocol:
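MDA-kb2 breast carcinoma cells stably carrying an MMTV-driven luciferase reporter (AR- and GR-responsive) were seeded and held 5 h at 37C, 0% CO2, then exposed to compounds in DMSO for 16 h. Luminescence was read 30 min after ONE-Glo addition.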

Values joined by “and” are separate entries in the source; they are usually repeats but may differ in a detail not shown here. Equal entries are not always repeated. Some compounds were tested as several samples or in several runs, with calls that do not always agree. Active and inactive are the calls of the source. Unless noted, calls follow the shape of the dose curve; as a rule, active = well fitted curve in the direction sought with a large enough effect in the repeat runs; inconclusive = weak or mixed curves; inactive = no such curve, though single readings can be large; an effect the other way counts as inactive or inconclusive.

Chain of Aromatase (Homo sapiens) (P11511 whole entry, looked up): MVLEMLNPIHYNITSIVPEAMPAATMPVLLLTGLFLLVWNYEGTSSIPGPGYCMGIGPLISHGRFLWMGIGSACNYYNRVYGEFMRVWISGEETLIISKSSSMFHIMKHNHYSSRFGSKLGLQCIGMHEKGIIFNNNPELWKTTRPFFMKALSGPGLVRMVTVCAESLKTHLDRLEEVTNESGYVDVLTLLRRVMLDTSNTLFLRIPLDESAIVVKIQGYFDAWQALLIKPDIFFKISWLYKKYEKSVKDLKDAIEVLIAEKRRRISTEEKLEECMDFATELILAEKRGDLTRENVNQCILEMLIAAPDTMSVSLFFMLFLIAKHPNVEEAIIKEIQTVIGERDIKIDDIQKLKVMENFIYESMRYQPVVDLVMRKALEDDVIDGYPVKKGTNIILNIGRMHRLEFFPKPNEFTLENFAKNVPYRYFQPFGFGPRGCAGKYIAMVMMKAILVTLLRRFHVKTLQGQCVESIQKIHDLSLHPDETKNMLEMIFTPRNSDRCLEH
Chain of Estrogen receptor (Homo sapiens) (P03372 whole entry, looked up): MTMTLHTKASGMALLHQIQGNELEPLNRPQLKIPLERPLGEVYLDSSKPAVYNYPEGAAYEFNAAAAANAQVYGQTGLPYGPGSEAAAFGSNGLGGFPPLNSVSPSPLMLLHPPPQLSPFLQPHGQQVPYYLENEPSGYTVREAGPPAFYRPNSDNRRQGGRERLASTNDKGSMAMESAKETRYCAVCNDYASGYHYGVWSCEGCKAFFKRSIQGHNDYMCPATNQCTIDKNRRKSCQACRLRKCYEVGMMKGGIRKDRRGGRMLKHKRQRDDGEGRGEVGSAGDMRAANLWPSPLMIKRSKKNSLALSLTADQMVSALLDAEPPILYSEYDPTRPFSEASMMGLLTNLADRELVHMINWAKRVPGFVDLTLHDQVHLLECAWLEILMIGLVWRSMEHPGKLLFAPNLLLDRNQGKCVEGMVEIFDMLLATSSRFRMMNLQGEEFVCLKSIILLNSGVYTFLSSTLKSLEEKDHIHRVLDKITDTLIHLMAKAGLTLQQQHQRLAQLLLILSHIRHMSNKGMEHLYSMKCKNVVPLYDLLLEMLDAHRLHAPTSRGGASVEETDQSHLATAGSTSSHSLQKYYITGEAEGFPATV
Chain of Androgen receptor (Homo sapiens) (P10275 whole entry, looked up): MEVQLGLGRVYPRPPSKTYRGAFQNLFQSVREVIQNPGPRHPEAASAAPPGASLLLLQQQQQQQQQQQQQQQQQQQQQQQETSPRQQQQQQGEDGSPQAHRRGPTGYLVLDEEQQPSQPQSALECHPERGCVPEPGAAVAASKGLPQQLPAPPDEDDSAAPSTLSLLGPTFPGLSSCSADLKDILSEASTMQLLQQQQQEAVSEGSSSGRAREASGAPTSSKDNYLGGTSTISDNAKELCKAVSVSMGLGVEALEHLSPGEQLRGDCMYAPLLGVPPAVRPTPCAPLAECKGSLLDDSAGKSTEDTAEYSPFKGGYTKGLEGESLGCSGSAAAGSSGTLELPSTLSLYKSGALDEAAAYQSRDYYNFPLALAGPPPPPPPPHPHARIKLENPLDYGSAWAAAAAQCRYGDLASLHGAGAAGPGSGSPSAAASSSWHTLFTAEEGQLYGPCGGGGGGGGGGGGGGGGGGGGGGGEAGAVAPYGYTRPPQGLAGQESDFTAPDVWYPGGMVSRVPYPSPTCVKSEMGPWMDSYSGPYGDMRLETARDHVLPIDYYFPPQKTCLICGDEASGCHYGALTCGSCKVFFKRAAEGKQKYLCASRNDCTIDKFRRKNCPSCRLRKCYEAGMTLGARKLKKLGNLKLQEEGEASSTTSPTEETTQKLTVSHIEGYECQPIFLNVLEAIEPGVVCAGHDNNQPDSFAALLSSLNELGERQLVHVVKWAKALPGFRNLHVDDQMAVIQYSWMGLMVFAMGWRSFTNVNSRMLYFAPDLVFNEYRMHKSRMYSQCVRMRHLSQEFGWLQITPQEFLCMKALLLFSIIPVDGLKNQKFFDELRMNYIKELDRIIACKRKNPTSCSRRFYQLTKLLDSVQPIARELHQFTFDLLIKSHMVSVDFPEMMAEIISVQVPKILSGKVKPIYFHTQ

For `CC(C)OC(=O)C(O)(c1ccc(Cl)cc1)c1ccc(Cl)cc1`, the Potency entry in test [1], in test [8], in test [9], in test [10], in test [11] and in test [12] was “inactive” in each case. In addition, the Potency entry in [13] is “inactive”. Also, the Potency in test [2] is 8.63 µM (active); in test [3], 6.86 µM (active); in [4], 7.7 µM (active); in [5], 61.1 µM (active); in [7] it was 38.9 µM [inhibitor] (active). Further, the outcome in [6] was inactive.

For the compound `Fc1ccc(Oc2ccnc3cc(Cl)cc(Cl)c23)cc1`, the Potency result in test [1], in [14], in [8], in [9], in test [10] and in test [12] was “inactive” throughout. For the same compound, the Potency entry (with Aromatase (Homo sapiens); in test [13]) was “inactive” in each case. Moreover, the Potency in [2] is 61.1 µM (active); in test [3], 68.6 µM (active); in [4], 61.1 µM (active); in test [15], 68.6 µM (active).

Consider `O=c1[nH]c2ccccc2n1C1CCN(CCCC(c2ccc(F)cc2)c2ccc(F)cc2)CC1`, for which the Potency is 5.49 µM (active) in [1]; 5.31 µM (active) and 6.11 µM (active) in test [2]; 10.6 µM (active) and 21.7 µM (active) in test [3]; “inactive and 17.4 µM (active)” in [14]; 26.8 µM (active) and 54.9 µM (active) in [8]; 54.5 µM (active) in test [12]. Further, the Potency result in the test with Aromatase (Homo sapiens) was “inactive and 30.6 µM (active)”; in test [13] it was 54.5 µM (active). In addition, the Potency entry in test [16] and in test [9] was “inactive” in each case.

For the compound `ClC1=C(Cl)C2(Cl)C3C(Cl)C=CC3C1(Cl)C2(Cl)Cl` (stereo not drawn), the Potency entry in [1], in test [14], in test [16], in test [7], in test [9] and in [10] was “inactive” throughout. Also, the Potency entry in test [11], in test [12] and in test [13] was “inactive” each time. Also, the Potency entry is “inactive and 48.6 µM (active)” in [2]; 30.6 µM (active) in test [3]; 30.8 µM (active) and 54.5 µM (active) in test [5]; 43.5 µM (active) and 54.5 µM (active) in test [15]; 68.6 µM (active) with Aromatase (Homo sapiens). For the same compound, the compound was classed as inactive in test [6].

On to `C[C@H]1O[C@@H](O[C@H]2[C@@H](O)C[C@H](O[C@H]3[C@@H](O)C[C@H](O[C@H]4CC[C@@]5(C)[C@H](CC[C@@H]6[C@@H]5CC[C@]5(C)[C@@H](C7=CC(=O)OC7)CC[C@]65O)C4)O[C@@H]3C)O[C@@H]2C)C[C@H](O)[C@@H]1O`, for which the Potency in test [1] was 477 nM (active) and 98.3 nM (active); in test [2], 422 nM (active) and 388 nM (active); in test [3], 473 nM (active) and 218 nM (active); in test [14] it was 95.2 nM (active) and 22 nM (active); in test [8] it was 33.8 nM (active) and 19.6 nM (active); in test [11] it was 548 nM (active). In addition, the Potency entry in [16], in test [17], in test [5], in test [15], in [9] and in test [12] was “inactive” each time. Further, the Potency entry (in the test with Aromatase (Homo sapiens); in [13]) was “inactive” throughout. Also, the result in test [6] was inactive.

Take `CC(C)(C)OO`: the Potency entry in test [1], in test [2], in [3], in test [14], in [18] and in test [19] was “inactive” each time. For the same compound, the Potency entry in test [16], in [17], in test [5], in test [15], in test [8] and in test [12] was “inactive” throughout. Besides, the Potency result (with Aromatase (Homo sapiens); in [13]) was “inactive” in each case. In addition, in [6], the outcome was inactive.

Regarding `CCOC(=O)C1(c2ccccc2)CCN(CCC(C#N)(c2ccccc2)c2ccccc2)CC1`, the Potency entry (in test [1]; in test [19]; in test [11]; in [12]; with Aromatase (Homo sapiens); in test [13]) was “inactive” each time. In addition, the Potency in test [2] is 2.98 µM (active) and 5.31 µM (active); in test [3] it was 3.76 µM (active) and 10.6 µM (active); in test [4] it was 5.31 µM (active) and 9.44 µM (active); in test [17], 26.6 µM (active) and 53.1 µM (active); in test [15], 9.44 µM (active) and 15 µM (active); in test [7], 6.01 µM [inconclusive] (active). In addition, the Potency in test [9] was 53.5 µM [inconclusive] (active). For the same compound, the compound was called inactive in test [6].

For the compound `CCOP(=S)(OCC)OC(Cl)C(Cl)(Cl)Cl` (stereo not drawn), the Potency entry in test [1], in [2], in test [3], in [14], in [16] and in test [5] was “inactive” throughout. Also, the Potency result in test [8], in test [12] and in test [13] was “inactive” throughout. Moreover, the call in [6] was inactive.

As for `COc1ccc(/C(=C/C(=O)N2CCOCC2)c2ccc(Cl)cc2)cc1OC`, the Potency entry in [1], in [14], in test [18], in test [19], in test [16] and in [5] was “inactive” each time. The Potency entry (in [15]; in [8]; in test [12]; with Aromatase (Homo sapiens); in test [13]) was “inactive” throughout. Besides, the Potency in test [2] was 24.3 µM (active); in test [3], 30.6 µM (active); in test [17], 30.6 µM (active). For the same compound, the compound was called inactive in test [6].

Consider `CC(C)Oc1cccc(NC(=O)c2ccccc2C(F)(F)F)c1`, for which the Potency result in test [1], in test [14], in test [7], in test [9], in test [10] and in [11] was “inactive” in each case. Moreover, in test [13], the Potency result is “inactive”. Besides, the Potency in test [2] was 15.4 µM (active); in test [3] it was 15.4 µM (active); in test [4], 30.6 µM (active). Besides, the compound was called inactive in test [6].

For the compound `O=C1NCN(c2ccccc2)C12CCN(CC1COc3ccccc3O1)CC2` (stereo not drawn), the Potency entry in [1], in test [3], in test [14], in test [16], in [7] and in test [8] was “inactive” throughout. The Potency entry (in [9]; in [11]; in test [12]; with Aromatase (Homo sapiens); in test [13]) was “inactive” in each case. The Potency in test [2] is 23.7 µM (active). Further, the call in test [6] was inactive.

With `N#C/C=C/C#N`, the Potency result in test [1], in test [2], in [3], in test [14], in test [16] and in test [7] was “inactive” throughout. Moreover, the Potency entry in test [8], in test [10] and in test [12] was “inactive” throughout. Besides, the Potency in test [5] is 64 µM (active); in [15], 32.1 µM (active); in test [9] it was 45.7 µM [inconclusive] (active); with Aromatase (Homo sapiens), 28.6 µM (active). In test [6], the compound was called inactive.

Take `CN(C)c1ccc(N=Nc2ccccc2)cc1`: the Potency result in test [1], in test [2], in test [3], in test [16], in test [5] and in test [8] was “inactive” in each case. In addition, in test [6], the outcome was inactive. Besides, the results for the Potency in test [12] and in test [13] were 61.2 µM (active) and 54.5 µM (active), respectively.

For `CCCCOCN(C(=O)CCl)c1c(CC)cccc1CC`, the Potency result in test [1], in test [19], in test [16], in test [8], in test [9] and in [11] was “inactive” in each case. For the same compound, in test [12], the Potency entry is “inactive”. Moreover, the Potency in test [2] was 8.63 µM (active); in test [3], 9.69 µM (active); in test [4], 9.69 µM (active); in test [17], 54.5 µM (active); with Aromatase (Homo sapiens) it was 61.1 µM (active).

Values taken from PubChem BioAssay (Tox21).
